Data: the supplement of paper PMC10849652
The full data set covers some 8,800 targets. This sample favours those with a hit. About 0.5% of all pairs of compound and target were hits.

How the values were obtained:
Assay in all cases: log2 fold change, soluble protein after heating vs DMSO (PISA); higher = thermal stabilisation; K562 lysate, 10 uM; active = over 0.2 and 3.5 SD of the protein, either way, in both replicates (recomputed)
[1] = compound: C=CC(=O)N1CCC[C@@H](n2nc(-c3ccc(Oc4ccccc4)cc3)c3c(N)ncnc32)C1 [ibrutinib]
Outline: (§1)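 Soluble protein was defined as the supernatant remaining after 21,000xg for 90 min, following pooling of heated aliquots and adjustment to 0.5% NP-40 at 4°C. Before that, crude K562 extract at 1 mg/mL protein in PBS pH 7.4 with 1 mM MgCl2 was treated with 10 μM compound for 30 min and heated for 3 min across 48°C-58°C. Quantification used TMTpro 16plex LC-MS/MS with channel sums equalised, and values are log-two fold changes in thermal stability relative to solvent controls from duplicates.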

[2] = compound: CC(C)(C)Cn1c(N)nc2ccc(-c3[nH]c(C(C)(C)C)nc3-c3ccc(F)cc3)nc21 [ralimetinib]
Outline: as §1

[3] = compound: CC(C)(O)CC(=O)NCCn1ccc2ncnc(Nc3ccc(Oc4cccc(C(F)(F)F)c4)c(Cl)c3)c21
Outline: as §1

[4] = compound: CC(C)C1=C2N=C(C=C(N2N=C1)NCC3=CC=CC=C3)NCCCCCCN
Outline: as §1

[5] = compound: CC1=C(C=C(C=C1)NC(=O)C2=CC(=CC=C2)C(C)(C)C#N)NC3=CC4=C(C=C3)N=CN(C4=O)C
Outline: as §1

[6] = compound: CC1=C(C=C(C=C1)NC(=O)C2=CC(=CC=C2)N(C)C)NC(=O)C3=CC=C(C=C3)O
Outline: as §1

[7] = compound: CC1=C(C(CC(=O)N1)C2=CC=C(C=C2)C(F)(F)F)C(=O)NC3=C(C=C4C(=C3)C=NN4)F
Outline: as §1

[8] = compound: CC1=C(C2=C(C=C1)C(=O)C3=CC=CC=C3N2CCCN)C
Outline: as §1

[9] = compound: CC(=O)c1cnc2ccc(-c3cc(Cl)c(O)c(Cl)c3)nc2c1N[C@H]1CC[C@H](CN(C)C)CC1
Outline: as §1

[10] = compound: CC1=CC=C(C=C1)SC2=C3C=C(SC3=CN=C2)C(=O)N
Outline: as §1

Measured: log2 fold change

CCDC130 (UniProt P13994)
inactive: [1] -0.232 | [2] 0.181 | [3] 0.077 | [4] -0.112 | [5] 0.252 | [6] 0.072

C15orf39 (UniProt Q6ZRI6)
inactive: [1] -0.141 | [2] -0.005 | [3] -0.029 | [4] -0.06 | [7] 0.104 | [8] 0.039 | [5] -0.03 | [6] 0.019

CEP57L1 (UniProt Q8IYX8)
Chain of UniProt Q8IYX8 (Q8IYX8 whole entry, looked up): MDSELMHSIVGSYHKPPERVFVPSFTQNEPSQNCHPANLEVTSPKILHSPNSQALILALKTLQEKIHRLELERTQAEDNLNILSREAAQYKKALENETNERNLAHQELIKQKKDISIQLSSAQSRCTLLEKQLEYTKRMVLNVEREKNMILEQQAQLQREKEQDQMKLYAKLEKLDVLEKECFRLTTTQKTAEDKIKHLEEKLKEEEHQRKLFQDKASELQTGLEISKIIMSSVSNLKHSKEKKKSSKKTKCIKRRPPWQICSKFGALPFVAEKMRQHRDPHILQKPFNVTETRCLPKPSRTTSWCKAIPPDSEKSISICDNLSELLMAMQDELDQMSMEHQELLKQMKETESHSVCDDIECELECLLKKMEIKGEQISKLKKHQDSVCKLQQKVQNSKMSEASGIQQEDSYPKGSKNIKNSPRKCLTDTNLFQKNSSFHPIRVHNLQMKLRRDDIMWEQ
inactive: [1] -0.039 | [2] 0.171 | [3] -0.272 | [4] -0.049 | [7] 0.11 | [8] -0.191 | [5] -0.037 | [6] -0.044

ATG10 (UniProt Q9H0Y0)
inactive: [1] 0.057 | [2] 0.001 | [3] -0.013 | [4] -0.062 | [7] -0.132 | [8] 0.063 | [5] 0.053 | [6] 0.012

CCND3 (UniProt P30281)
Chain of UniProt P30281 (P30281 whole entry, looked up): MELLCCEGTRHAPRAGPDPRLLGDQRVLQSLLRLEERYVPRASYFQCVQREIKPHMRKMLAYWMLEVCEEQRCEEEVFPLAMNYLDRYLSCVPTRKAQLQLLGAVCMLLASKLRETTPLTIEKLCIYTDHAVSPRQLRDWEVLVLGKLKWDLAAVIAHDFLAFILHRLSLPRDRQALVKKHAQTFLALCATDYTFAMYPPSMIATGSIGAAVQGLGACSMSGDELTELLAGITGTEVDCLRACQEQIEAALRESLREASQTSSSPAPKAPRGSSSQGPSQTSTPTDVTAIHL
inactive: [1] 0.122 | [2] 0.039 | [3] 0 | [4] 0.032 | [7] -0.104 | [8] -0.063 | [5] -0.021 | [6] -0.067

CDCA8 (UniProt Q53HL2)
inactive: [1] 0.047 | [4] -0.082 | [7] 0.038 | [8] 0.011

CHD9 (UniProt Q3L8U1)
inactive: [2] -0.117 | [3] -0.147 | [4] -0.074 | [7] 0.212 | [8] 0.038 | [5] -0.031 | [6] -0.023

CHD4, A0A2R8Y521
inactive: [9] -0.049 | [2] -0.175 | [3] -0.011 | [7] -0.19 | [8] 0.191 | [6] 0.228 | [10] 0.314

ATPSCKMT (UniProt Q6P4H8)
inactive: [1] -0.042 | [2] -0.15 | [3] 0.088 | [8] 0.019 | [5] -0.015 | [6] -0.001

CEP152 (UniProt O94986)
inactive: [1] -0.077 | [2] 0.144 | [3] -0.092 | [4] -0.062 | [7] -0.04 | [8] -0.071 | [5] 0.095 | [6] -0.067

CAPNS1 (UniProt K7ES78)
inactive: [9] 0.028 | [2] 0.061 | [3] -0.196 | [4] -0.101 | [8] 0.025 | [5] 0.148 | [6] -0.105 | [10] -0.075

ATG4D (UniProt Q86TL0)
inactive: [1] -0.086 | [2] 0.049 | [3] 0.074 | [8] 0.319 | [5] -0.096 | [6] -0.052

CDK5RAP1 (UniProt Q96SZ6)
Chain of UniProt Q96SZ6 (Q96SZ6 whole entry, looked up): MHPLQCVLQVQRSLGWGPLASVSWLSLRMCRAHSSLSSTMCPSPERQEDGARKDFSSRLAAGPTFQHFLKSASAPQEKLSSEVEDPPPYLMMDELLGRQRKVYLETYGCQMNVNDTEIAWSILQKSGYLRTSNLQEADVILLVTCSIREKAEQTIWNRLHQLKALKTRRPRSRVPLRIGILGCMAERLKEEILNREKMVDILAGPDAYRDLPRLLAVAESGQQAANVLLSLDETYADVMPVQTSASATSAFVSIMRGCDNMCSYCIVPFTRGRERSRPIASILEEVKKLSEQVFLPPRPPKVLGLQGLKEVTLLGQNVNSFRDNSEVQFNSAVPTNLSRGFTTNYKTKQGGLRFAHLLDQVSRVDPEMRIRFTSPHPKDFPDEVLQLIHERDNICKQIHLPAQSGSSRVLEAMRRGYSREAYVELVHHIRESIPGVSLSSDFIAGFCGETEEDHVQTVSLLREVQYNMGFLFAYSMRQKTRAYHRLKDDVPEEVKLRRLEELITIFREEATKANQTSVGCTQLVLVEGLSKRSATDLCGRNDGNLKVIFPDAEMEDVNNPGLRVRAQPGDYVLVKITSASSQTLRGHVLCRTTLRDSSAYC
inactive: [1] -0.369 | [2] -0.018 | [3] -0.062 | [4] 0.122 | [7] -0.002 | [8] -0.027 | [5] -0.001 | [6] 0.045

ATXN2 (UniProt F8WB06)
inactive: [8] 0.187

B3GALT6 (UniProt Q96L58)
inactive: [1] -0.025 | [2] 0.065 | [3] 0.23 | [4] -0.025 | [8] -0.112 | [5] -0.168 | [6] -0.046

CCP110 (UniProt O43303)
inactive: [1] -0.008 | [2] 0.082 | [3] 0.001 | [4] 0.054 | [8] -0.186 | [5] 0.01 | [6] 0.113

CDAN1 (UniProt H3BPZ6)
inactive: [5] -0.172

CDC25A (UniProt P30304)
Chain of UniProt P30304 (P30304 whole entry, looked up): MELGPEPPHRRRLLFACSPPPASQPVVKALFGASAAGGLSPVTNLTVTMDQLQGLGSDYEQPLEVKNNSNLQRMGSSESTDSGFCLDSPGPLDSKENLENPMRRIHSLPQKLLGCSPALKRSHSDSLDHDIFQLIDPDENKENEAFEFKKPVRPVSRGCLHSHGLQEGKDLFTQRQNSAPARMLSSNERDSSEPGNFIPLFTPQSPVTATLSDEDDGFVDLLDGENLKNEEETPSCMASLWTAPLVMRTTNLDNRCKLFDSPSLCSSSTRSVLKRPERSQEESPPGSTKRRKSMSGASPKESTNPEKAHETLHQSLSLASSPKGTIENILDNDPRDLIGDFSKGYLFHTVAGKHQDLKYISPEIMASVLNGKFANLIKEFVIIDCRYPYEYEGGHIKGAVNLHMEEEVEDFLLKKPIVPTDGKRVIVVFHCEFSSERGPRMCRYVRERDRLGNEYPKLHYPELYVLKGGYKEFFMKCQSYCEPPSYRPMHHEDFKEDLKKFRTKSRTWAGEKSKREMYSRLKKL
inactive: [9] -0.009 | [2] 0.014 | [3] -0.044 | [4] 0.019 | [7] -0.017 | [8] 0.012 | [5] 0.087 | [6] 0.015 | [10] 0.002

C1orf131 isoform 5 (UniProt Q8NDD1)
Chain of UniProt Q8NDD1 (Q8NDD1 whole entry, looked up): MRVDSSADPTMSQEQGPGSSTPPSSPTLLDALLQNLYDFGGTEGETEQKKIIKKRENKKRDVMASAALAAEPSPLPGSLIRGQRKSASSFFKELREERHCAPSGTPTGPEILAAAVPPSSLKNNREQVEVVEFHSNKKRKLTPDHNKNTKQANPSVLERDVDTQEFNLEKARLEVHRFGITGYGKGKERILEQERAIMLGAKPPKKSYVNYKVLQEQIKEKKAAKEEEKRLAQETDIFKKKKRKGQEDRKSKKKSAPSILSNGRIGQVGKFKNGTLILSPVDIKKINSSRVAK
inactive: [9] 0.041 | [2] 0.06 | [3] -0.056 | [4] 0.028 | [7] -0.016 | [8] -0.071 | [5] 0.08 | [6] 0.025 | [10] -0.043

C8orf88 (UniProt P0DMB2)
Chain of UniProt P0DMB2 (P0DMB2 whole entry, looked up): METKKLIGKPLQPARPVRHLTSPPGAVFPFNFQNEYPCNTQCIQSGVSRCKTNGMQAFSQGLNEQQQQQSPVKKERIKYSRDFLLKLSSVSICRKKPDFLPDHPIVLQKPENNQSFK
inactive: [1] -0.004 | [2] 0.06 | [3] 0.047 | [4] -0.05 | [8] 0.006 | [5] 0.052 | [6] 0.022

BAHCC1 (UniProt Q9P281)
Chain of UniProt Q9P281 (Q9P281 whole entry, looked up): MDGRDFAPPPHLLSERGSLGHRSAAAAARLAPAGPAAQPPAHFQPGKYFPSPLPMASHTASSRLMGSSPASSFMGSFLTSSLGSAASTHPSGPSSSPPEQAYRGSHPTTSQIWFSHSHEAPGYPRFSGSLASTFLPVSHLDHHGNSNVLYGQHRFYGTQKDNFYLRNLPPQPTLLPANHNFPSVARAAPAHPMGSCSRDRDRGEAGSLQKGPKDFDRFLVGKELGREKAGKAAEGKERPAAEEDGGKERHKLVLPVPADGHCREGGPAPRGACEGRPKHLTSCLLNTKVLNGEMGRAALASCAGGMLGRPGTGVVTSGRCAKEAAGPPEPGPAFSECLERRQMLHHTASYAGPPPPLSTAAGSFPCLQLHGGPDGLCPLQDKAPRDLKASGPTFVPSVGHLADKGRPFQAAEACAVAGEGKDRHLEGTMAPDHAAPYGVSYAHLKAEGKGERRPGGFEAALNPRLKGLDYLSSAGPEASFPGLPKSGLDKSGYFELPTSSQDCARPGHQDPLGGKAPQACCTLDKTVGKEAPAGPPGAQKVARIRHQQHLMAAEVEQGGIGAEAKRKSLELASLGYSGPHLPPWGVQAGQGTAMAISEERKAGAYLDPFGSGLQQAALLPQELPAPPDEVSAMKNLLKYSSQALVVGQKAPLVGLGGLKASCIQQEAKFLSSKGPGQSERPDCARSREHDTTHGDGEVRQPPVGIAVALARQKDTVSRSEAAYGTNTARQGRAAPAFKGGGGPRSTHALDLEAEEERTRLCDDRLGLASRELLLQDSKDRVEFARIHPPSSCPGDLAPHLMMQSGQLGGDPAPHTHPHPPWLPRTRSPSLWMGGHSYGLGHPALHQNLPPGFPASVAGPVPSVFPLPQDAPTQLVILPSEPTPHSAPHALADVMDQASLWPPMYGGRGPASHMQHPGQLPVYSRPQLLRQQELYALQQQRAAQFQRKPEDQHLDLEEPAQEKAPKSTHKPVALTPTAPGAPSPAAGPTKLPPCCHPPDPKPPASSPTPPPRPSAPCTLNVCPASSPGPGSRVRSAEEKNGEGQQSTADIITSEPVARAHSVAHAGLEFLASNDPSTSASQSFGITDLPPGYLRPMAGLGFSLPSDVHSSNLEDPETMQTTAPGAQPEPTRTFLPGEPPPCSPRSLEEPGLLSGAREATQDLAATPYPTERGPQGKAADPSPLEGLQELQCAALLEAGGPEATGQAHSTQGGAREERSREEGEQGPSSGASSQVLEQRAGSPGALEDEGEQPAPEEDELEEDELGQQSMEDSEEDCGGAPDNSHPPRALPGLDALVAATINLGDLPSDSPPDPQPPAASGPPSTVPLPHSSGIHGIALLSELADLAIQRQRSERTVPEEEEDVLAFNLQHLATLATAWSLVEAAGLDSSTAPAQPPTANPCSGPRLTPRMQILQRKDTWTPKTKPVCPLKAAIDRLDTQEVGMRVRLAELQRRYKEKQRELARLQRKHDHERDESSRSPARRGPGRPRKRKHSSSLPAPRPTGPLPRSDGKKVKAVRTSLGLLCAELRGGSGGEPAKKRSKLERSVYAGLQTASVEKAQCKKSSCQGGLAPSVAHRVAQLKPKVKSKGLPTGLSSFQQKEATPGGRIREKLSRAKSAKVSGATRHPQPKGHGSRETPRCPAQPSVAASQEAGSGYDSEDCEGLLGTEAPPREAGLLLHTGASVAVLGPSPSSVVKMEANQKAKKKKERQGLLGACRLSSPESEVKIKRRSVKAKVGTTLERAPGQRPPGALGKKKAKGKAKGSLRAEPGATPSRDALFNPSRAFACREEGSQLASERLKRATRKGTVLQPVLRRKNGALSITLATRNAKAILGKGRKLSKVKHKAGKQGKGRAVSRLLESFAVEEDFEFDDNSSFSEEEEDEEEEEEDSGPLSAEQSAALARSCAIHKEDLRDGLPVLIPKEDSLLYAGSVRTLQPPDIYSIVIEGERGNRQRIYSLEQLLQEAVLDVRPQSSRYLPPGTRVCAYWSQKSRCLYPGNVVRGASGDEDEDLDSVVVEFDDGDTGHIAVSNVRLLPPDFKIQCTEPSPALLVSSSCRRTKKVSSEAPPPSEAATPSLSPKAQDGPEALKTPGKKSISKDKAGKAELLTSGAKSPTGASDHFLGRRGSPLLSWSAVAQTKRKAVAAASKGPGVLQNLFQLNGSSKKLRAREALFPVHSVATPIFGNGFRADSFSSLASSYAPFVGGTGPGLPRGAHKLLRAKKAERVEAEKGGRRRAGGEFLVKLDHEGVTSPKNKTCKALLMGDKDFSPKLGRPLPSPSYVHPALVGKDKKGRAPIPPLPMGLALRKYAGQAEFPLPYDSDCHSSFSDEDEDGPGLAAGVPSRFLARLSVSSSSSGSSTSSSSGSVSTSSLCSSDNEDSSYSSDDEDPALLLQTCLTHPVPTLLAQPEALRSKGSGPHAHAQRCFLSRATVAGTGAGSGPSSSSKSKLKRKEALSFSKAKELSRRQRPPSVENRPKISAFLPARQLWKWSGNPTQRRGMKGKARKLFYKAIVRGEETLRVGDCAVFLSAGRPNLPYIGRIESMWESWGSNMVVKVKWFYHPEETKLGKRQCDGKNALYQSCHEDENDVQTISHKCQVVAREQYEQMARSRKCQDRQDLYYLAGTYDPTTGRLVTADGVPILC
inactive: [9] -0.045 | [4] -0.018 | [7] -0.114 | [8] -0.008 | [5] 0.013 | [10] 0.074

BMT2 (UniProt Q1RMZ1)
inactive: [7] 0.586
